# Data taken from PubChem BioAssay (NCATS).
# Where “and” joins values, the source holds several entries; their conditions need not be identical. Identical values can stand only once. Results filed as inconclusive are left out. Where a call stands in place of a potency, no number is given. The source holds several records for some structures; these can differ, active in one and inactive in another. Calls of active or inactive are those of the source. Unless noted, calls follow the shape of the dose curve; as a rule, active = well fitted curve in the direction sought with a large enough effect; inconclusive = small, poorly fitted or top-dose-only effect, or another doubt; inactive = no such curve, though single readings can be large; an effect the other way counts as inactive or inconclusive.
# Assays:
# [1] = biological target: Rap guanine nucleotide exchange factor 4 (Homo sapiens) (UniProt Q8WZA2); assay: Confirmatory qHTS for agonist of cAMP-regulated guanine nucleotide exchange factor 4 (EPAC2) (AID 1645884);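 also: nucleotide exchange releases bodipy-GDP from Rap1 and this lowers its fluorescence; nearly all actives have a fitted effect of over 65% in size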; also: potency is read from the fitted curve at half-maximal effect
# Sequence of Rap guanine nucleotide exchange factor 4 (Homo sapiens) (Q8WZA2 whole entry, looked up): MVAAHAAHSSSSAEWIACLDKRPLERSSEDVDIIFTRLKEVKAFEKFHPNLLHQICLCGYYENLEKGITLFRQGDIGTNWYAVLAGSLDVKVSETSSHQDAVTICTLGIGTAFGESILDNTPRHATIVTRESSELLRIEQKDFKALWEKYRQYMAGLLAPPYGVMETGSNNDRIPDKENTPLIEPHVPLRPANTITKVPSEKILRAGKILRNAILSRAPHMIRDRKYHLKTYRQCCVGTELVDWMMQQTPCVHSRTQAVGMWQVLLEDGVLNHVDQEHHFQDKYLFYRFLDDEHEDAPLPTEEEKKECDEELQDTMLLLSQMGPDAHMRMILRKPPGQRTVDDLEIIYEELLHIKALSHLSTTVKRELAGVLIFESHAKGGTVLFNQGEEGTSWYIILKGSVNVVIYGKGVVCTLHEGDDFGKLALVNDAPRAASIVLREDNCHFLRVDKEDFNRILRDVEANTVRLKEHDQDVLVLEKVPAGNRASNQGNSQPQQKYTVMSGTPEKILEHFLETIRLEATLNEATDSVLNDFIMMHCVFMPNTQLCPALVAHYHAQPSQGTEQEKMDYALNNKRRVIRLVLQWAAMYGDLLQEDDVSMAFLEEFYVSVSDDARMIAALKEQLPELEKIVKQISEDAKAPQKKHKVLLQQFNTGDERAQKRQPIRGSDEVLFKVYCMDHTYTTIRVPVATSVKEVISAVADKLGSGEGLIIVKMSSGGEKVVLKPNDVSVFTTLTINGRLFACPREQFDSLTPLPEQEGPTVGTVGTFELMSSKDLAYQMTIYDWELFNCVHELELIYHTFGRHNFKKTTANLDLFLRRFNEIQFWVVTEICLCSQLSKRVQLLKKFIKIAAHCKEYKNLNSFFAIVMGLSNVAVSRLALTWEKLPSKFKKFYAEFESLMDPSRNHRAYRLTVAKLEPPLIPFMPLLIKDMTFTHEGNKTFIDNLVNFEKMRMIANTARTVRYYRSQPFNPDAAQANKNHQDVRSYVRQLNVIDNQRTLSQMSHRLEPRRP
# [2] = biological target: Rap guanine nucleotide exchange factor 4 (Homo sapiens) (UniProt Q8WZA2); assay: Confirmatory qHTS for antagonist of cAMP-regulated guanine nucleotide exchange factor 4 (EPAC2) (AID 1645885); also: nearly all actives have a fitted effect of over 25% in size; also: potency is read from the fitted curve at half-maximal effect
# [3] = biological target: Metallo-beta-lactamase type 2 (Klebsiella pneumoniae) (UniProt C7C422); assay: qHTS to identify inhibitors of the New Delhi Metallo-beta-lactamase (NDM): assay validation screen against the NCATS LOPAC Collection (AID 1794843);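 also: nitrocefin turnover by NDM-1 measured as 485 nm absorbance at plateau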
# Sequence of Metallo-beta-lactamase type 2 (Klebsiella pneumoniae) (C7C422 whole entry, looked up): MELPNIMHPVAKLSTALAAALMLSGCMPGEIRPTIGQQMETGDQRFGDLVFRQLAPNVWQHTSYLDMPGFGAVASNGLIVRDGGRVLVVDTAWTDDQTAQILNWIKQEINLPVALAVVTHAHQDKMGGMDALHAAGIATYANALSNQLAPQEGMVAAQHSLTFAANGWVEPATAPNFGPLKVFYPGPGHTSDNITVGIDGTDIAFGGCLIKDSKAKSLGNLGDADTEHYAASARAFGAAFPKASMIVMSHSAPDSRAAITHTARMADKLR
# Summary of the method: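 NDM-1 at 2 nM final in 50 mM HEPES pH 7.0, 1 uM ZnSO4, 0.01% Tween20, preincubated with LOPAC compounds pinned in DMSO; 50 uM nitrocefin (stock) added. Hydrolysis read as absorbance at 485 nm in the plateau phase.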
# [4] = biological target: Glutathione peroxidase 1 (Homo sapiens) (UniProt P07203); assay: Primary qHTS Assay for Inhibitors of Recombinant Selenoprotein Glutathione Peroxidase 1 (GPX1) (AID 1845191); also: nearly all actives have a fitted effect of over 65% in size; also: potency is read from the fitted curve at half-maximal effect
# Sequence of Glutathione peroxidase 1 (Homo sapiens) (P07203 whole entry, looked up): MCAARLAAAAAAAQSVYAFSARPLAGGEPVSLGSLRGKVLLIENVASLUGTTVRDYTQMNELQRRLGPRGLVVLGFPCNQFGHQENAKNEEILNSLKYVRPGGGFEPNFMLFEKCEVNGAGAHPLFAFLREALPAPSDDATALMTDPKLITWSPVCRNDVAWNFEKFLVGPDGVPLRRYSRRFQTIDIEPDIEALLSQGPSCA
# Summary of the method: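 10 nM GPX1 + cpd, 30 min RT; start w/ 1 mM GSH, 0.5 mM cumene hydroperoxide, 0.5 mM NADPH, 100 nM GR, 0.01% BSA; buffer 50 mM Tris-HCl pH 7.5, 2 mM EDTA, 150 mM NaCl; Fl 340/450, 0 & 15 min.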
# [5] = biological target: Phospholipid hydroperoxide glutathione peroxidase GPX4 (Homo sapiens) (UniProt P36969); assay: Primary qHTS Assay for Inhibitors of Recombinant Selenoprotein Glutathione Peroxidase 4 (GPX4) (AID 1845192); also: nearly all actives have a fitted effect of over 65% in size; also: potency is read from the fitted curve at half-maximal effect
# Sequence of Phospholipid hydroperoxide glutathione peroxidase GPX4 (Homo sapiens) (P36969 whole entry, looked up): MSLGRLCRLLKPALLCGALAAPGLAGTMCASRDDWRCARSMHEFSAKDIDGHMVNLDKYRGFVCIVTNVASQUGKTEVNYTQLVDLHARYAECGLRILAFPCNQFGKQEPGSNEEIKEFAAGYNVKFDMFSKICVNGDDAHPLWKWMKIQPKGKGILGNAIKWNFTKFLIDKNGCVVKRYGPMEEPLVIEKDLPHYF
# Summary of the method: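 NADPH consumption, followed by fluorescence at 340/450 nm between 0 and 15 min, reports GPX4 activity via coupled glutathione reductase (100 nM). Enzyme 200 nM was pre-exposed to compound 30 min; 0.5 mM cumene hydroperoxide and 1 mM GSH served as substrates.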
# [6] = NCATS anti-infectives library activity on HEK293 viability as a counter-qHTS vs the C. elegans viability qHTS (AID 1745854);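 also: HEK293 cells exposed to compounds for 24 hr before the viability read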; also: potency is read from the fitted curve at half-maximal effect
# Summary of the method: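 Cytotoxicity in human HEK293 cells is measured by ATP-dependent CellTiter-Glo luminescence following a 24 hr incubation with titrated library compounds at 37C. Top final concentration is 41.7 uM.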
# [7] = NCATS anti-infectives library activity on the primary C. elegans qHTS viability assay (AID 1745855; calls by dose curve; also: potency is read from the fitted curve at half-maximal effect)
# Summary of the method: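 Viability is taken from GFP fluorescence of PE254-GFP-FLuc C. elegans imaged by laser cytometry over 7 days. Ten L1 worms per well grow at 21 °C on TOP10 E. coli capsules with titrated compound; levamisole marks toxicity.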
# [8] = Viability counterscreen for antagonist of constitutive androstane receptor (CAR) against the NCATS DSHEA and TCM libraries (AID 1794837);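 also: compound exposure lasted 24 h before viability reading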
# Summary of the method: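 Counterscreen performed in a 1536-well qHTS format using HepG2-CYP2B6-hCAR cells; samples titrated in the presence of 48 uM CITCO, with viability measured fluorometrically (405/540 nm) after 24 h.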
# [9] = Viability counterscreen for agonist of constitutive androstane receptor (CAR) against the NCATS DSHEA and TCM libraries (AID 1794838);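 also: cells exposed to compound for 24 h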
# Summary of the method: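 Multiplexed counterscreen: after 24 h compound exposure with 0.75 uM PK11195, HepG2-CYP2B6-hCAR viability was quantified fluorimetrically (CellTiter-Fluor, 405/540 nm) prior to the ONE-Glo luciferase read.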
# [10] = biological target: Nuclear receptor subfamily 1 group I member 3 (Homo sapiens) (UniProt Q14994); assay: Primary qHTS for agonist of constitutive androstane receptor (CAR) against the NCATS DSHEA and TCM libraries (AID 1794839);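 also: HepG2 cells expressing human CAR with a CYP2B6 reporter plus PK11195 antagonist; luciferase reporter luminescence read with ONE-Glo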
# Sequence of Nuclear receptor subfamily 1 group I member 3 (Homo sapiens) (Q14994 whole entry, looked up): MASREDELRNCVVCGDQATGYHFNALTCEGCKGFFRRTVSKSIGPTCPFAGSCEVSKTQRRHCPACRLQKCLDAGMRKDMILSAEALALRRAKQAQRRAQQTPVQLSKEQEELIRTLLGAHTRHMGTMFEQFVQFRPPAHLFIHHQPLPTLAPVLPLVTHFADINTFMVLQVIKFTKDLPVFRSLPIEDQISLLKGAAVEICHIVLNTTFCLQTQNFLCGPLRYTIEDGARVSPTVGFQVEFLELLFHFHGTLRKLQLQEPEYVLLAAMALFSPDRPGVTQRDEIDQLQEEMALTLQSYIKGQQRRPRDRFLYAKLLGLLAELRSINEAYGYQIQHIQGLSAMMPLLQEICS
# Summary of the method: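 Concentration–response screen in HepG2-CYP2B6-hCAR cells under 0.75 µM PK11195; 24 h exposure; luminescent reporter signal with multiplexed fluorescent viability.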
# [11] = HepG2 viability counterscreen (readout 2: ATP content) against the NCATS DSHEA and TCM libraries (AID 1794840);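 also: HepG2 cells exposed to substances for about 24 h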
# Summary of the method: (§1)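 After HepG2 cells attach for ~4 h, substances are added and incubated ~24 h at 37C, 5% CO2. GF-AFC fluorescence then CellTiter-Glo luminescence give protease and ATP readouts.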
# [12] = HepG2 viability counterscreen (readout 1: protease activity) against the NCATS DSHEA and TCM libraries (AID 1794841);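 also: cells exposed to compounds for about 24 h before the protease read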
# Summary of the method: as §1
# [13] = biological target: Catechol O-methyltransferase (Homo sapiens) (UniProt P21964); assay: Confirmatory Screen for Target Class Profiling of Small Molecule Inhibitors of Methyltransferases (AID 1745852; calls by dose curve; also: potency is read from the fitted curve at half-maximal effect); settings: MTase-Glo luminescence, SAH detection, recombinant enzyme; measured here: COMT max response; stronger effect = lower value
# Sequence of Catechol O-methyltransferase (Homo sapiens) (P21964 whole entry, looked up): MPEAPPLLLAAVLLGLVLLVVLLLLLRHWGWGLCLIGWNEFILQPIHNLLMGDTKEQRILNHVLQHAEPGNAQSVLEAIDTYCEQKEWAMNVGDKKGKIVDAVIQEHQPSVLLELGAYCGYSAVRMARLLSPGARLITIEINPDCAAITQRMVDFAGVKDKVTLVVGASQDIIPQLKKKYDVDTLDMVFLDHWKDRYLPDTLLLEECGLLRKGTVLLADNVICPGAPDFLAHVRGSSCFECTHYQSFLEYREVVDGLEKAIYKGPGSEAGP
# [14] = biological target: Guanidinoacetate N-methyltransferase (Homo sapiens) (UniProt Q14353); assay: as above; settings: MTase-Glo luminescence, SAH detection, recombinant enzyme; activity change, negative = inhibition: at 57.3 µM (top of the series)
# [15] = biological target: Nicotinamide N-methyltransferase (Homo sapiens) (UniProt P40261); assay: as above; settings: MTase-Glo luminescence, SAH detection, recombinant enzyme; measured here: NNMT max response; stronger effect = lower value
# Sequence of Nicotinamide N-methyltransferase (Homo sapiens) (P40261 whole entry, looked up): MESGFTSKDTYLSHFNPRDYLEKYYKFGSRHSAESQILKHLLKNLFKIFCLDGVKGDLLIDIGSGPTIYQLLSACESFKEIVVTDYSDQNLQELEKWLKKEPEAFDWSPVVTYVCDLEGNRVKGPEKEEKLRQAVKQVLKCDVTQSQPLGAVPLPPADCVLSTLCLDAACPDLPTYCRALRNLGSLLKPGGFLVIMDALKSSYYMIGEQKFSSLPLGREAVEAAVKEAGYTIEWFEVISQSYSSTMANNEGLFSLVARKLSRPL
# [16] = biological target: Phenylethanolamine N-methyltransferase (Homo sapiens) (UniProt P11086); assay: as above; settings: MTase-Glo luminescence, SAH detection, recombinant enzyme; measured here: PNMT max response; stronger effect = lower value
# Sequence of Phenylethanolamine N-methyltransferase (Homo sapiens) (P11086 whole entry, looked up): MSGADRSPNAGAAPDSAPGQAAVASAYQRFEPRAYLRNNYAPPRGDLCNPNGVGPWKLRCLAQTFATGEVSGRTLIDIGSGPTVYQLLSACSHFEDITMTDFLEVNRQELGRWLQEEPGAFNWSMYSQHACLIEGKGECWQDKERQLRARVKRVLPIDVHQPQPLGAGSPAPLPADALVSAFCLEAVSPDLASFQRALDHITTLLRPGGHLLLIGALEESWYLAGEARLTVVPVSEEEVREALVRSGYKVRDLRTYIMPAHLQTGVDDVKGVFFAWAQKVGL
# [17] = biological target: Rap guanine nucleotide exchange factor 3 (Homo sapiens) (UniProt O95398); assay: Counterscreen qHTS for antagonist of cAMP-regulated guanine nucleotide exchange factor 3 (EPAC1) (AID 1645888);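 also: fluorescence loss as bound BODIPY-GDP is released from Rap1B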
# Sequence of Rap guanine nucleotide exchange factor 3 (Homo sapiens) (O95398 whole entry, looked up): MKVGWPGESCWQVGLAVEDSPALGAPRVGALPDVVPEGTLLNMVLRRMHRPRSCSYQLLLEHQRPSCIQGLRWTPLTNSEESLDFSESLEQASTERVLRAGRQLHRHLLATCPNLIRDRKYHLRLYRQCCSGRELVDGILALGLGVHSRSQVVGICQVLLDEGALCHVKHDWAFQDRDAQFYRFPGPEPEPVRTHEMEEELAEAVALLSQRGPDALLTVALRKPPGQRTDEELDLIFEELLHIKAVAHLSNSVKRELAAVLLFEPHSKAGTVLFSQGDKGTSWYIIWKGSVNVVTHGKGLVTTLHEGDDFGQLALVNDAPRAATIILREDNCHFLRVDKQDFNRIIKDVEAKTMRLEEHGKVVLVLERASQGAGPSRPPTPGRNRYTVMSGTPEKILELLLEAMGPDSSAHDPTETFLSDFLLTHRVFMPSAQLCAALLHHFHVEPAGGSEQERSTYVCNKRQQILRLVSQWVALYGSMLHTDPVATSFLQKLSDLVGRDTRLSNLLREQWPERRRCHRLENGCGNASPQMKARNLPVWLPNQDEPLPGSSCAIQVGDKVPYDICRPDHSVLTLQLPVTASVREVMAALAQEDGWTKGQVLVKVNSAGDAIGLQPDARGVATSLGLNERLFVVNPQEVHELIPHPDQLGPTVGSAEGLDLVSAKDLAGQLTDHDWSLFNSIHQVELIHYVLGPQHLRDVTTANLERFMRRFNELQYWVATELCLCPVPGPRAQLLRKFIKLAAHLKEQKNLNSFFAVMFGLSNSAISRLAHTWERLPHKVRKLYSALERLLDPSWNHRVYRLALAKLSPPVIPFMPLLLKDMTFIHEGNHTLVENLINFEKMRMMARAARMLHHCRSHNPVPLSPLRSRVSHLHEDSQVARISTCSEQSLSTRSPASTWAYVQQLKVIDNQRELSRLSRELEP
# Summary of the method: (§2)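 Rap1B-BODIPY-GDP 250 nM + GDP 50 uM; cpds 7-pt, final 9.74 nM–152 uM (activator mode) or from 7.32 nM upwards (inhibitor mode); RT; FI 480/540 nm at 5 and 30 min, then ± cAMP, reread.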
# [18] = biological target: Rap guanine nucleotide exchange factor 3 (Homo sapiens) (UniProt O95398); assay: Counterscreen qHTS for agonist of cAMP-regulated guanine nucleotide exchange factor 3 (EPAC1) (AID 1645889); also: nearly all actives have a fitted effect of over 40% in size; also: potency is read from the fitted curve at half-maximal effect
# Summary of the method: as §2
# [19] = biological target: Luciferin 4-monooxygenase (Photinus pyralis) (UniProt P08659); assay: Primary firefly luciferase (FLuc) qHTS assay for identification of artifact compounds. (AID 1845220); settings: outcome: dose series up to 54.1 µM; also: nearly all actives have a fitted effect of over 60% in size
# Summary of the method: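 FLuc 10 nM; luciferin 10 uM; ATP 10 uM; Tris-acetate pH 7.6, Mg-acetate 10 mM; 15 min RT preincubation; 5 min reaction; luminescence.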
# [20] = Primary fluorescence-based thiol-reactive (MSTI) qHTS assay for identification of artifact compounds. (AID 1845221);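 also: thiol-reactive compounds lower the probe fluorescence signal; nearly all actives have a fitted effect of over 65% in size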
# Summary of the method: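 In PBS pH 7.4 with 2% DMSO, each compound met 4 uM MSTI for one hour at ambient temperature, shielded from light, before fluorescence detection.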
smiles,measurement,setting,value
NCCS(=O)(=O)O,Potency,[1],inactive
same,Potency,[2],inactive
same,outcome,[3],inactive
same,Potency,[4],inactive
same,Potency,[5],inactive
O=C(CCCN1CCC(O)(c2ccc(Cl)cc2)CC1)c1ccc(F)cc1,Potency,[6],inactive
same,Potency,[7],inactive
same,outcome,[3],inactive
same,Potency,[4],inactive
same,Potency,[5],inactive
Cn1c(=O)c2c(ncn2C)n(C)c1=O,outcome,[8],inactive
same,outcome,[9],inactive
same,outcome,[10],inactive
same,outcome,[11],inactive
same,outcome,[12],inactive
same,Potency,[4],inactive
same,Potency,[5],inactive
NC12CC3CC(CC(C3)C1)C2,Potency,[6],inactive
same,outcome,[3],inactive
same,Potency,[4],inactive
CC(C)Cc1ccc(C(C)C(=O)O)cc1 (stereo not given),Potency,[6],inactive
same,outcome,[3],inactive
same,Potency,[4],inactive
same,Potency,[5],inactive
CN(C)CCC=C1c2ccccc2C=Cc2ccccc21,activity,[13],7.28%
same,Potency,[14],0.0039 µM (active)
same,activity,[15],-9.28%
same,activity,[16],7.91%
same,Potency,[4],inactive
same,Potency,[5],inactive
NS(=O)(=O)c1cc2c(cc1Cl)NCNS2(=O)=O,Potency,[6],inactive
same,Potency,[4],inactive
Nc1nc2c(ncn2COC(CO)CO)c(=O)[nH]1,Potency,[6],inactive
same,outcome,[3],inactive
same,Potency,[4],inactive
same,Potency,[5],inactive
Cc1cn([C@H]2C[C@H](N=[N+]=[N-])[C@@H](CO)O2)c(=O)[nH]c1=O,Potency,[6],inactive
same,Potency,[4],inactive
same,Potency,[5],inactive
Cc1ccc(C(=O)Nc2ccc(S(=O)(=O)O)c3cc(S(=O)(=O)O)cc(S(=O)(=O)O)c23)cc1NC(=O)c1cccc(NC(=O)Nc2cccc(C(=O)Nc3cc(C(=O)Nc4ccc(S(=O)(=O)O)c5cc(S(=O)(=O)O)cc(S(=O)(=O)O)c45)ccc3C)c2)c1,activity,[13],5.77%
same,"activity change, negative = inhibition",[14],2.65%
same,activity,[15],-4.38%
same,activity,[16],6.94%
same,Potency,[4],inactive
same,Potency,[5],inactive and 7 µM (active)
CN(C)CCCN1c2ccccc2CCc2ccc(Cl)cc21,Potency,[6],inactive
same,Potency,[4],inactive
same,Potency,[5],inactive
O=c1[nH]cc(F)c(=O)[nH]1,Potency,[6],inactive
same,Potency,[7],6.48 µM (active)
same,outcome,[3],inactive
same,Potency,[4],inactive
Nc1ccn([C@H]2CC[C@@H](CO)O2)c(=O)n1,Potency,[6],inactive
same,outcome,[3],inactive
same,Potency,[4],inactive
NC(=O)NO,Potency,[6],inactive
same,Potency,[4],inactive
same,Potency,[5],inactive
CC(=O)OCC(CCn1cnc2cnc(N)nc21)COC(C)=O,Potency,[6],inactive
same,Potency,[7],inactive
same,Potency,[4],inactive
C[C@H]1c2cccc(O)c2C(O)=C2C(=O)[C@]3(O)C(O)=C(C(N)=O)C(=O)[C@@H](N(C)C)[C@@H]3[C@@H](O)[C@@H]21,Potency,[6],inactive
same,Potency,[7],1.15 µM (active)
same,Potency,[4],inactive
O=C1c2c(O)ccc(O)c2C(=O)c2c(NCCNCCO)ccc(NCCNCCO)c21,Potency,[6],12.6 µM (active)
same,Potency,[4],inactive
same,Potency,[5],inactive
Clc1ccccc1C(c1ccccc1)(c1ccccc1)n1ccnc1,Potency,[1],inactive
same,Potency,[2],9.87 µM (active) and 5.3 µM (active)
same,"activity change, negative = inhibition",[17],6.78% [at 30.8 µM] (inactive)
same,Potency,[4],inactive
same,Potency,[5],inactive
CCOC(=O)Nc1ccc(NCc2ccc(F)cc2)nc1N,Potency,[1],inactive
same,Potency,[2],inactive
same,outcome,[17],inactive
same,Potency,[18],4.47 µM (active)
same,Potency,[4],inactive
same,Potency,[5],inactive
CC[C@@]1(O)C(=O)OCc2c1cc1n(c2=O)Cc2cc3c(CN(C)C)c(O)ccc3nc2-1,Potency,[1],inactive
same,Potency,[2],inactive
same,outcome,[3],inactive
same,Potency,[4],inactive
same,outcome,[19],inactive
same,outcome,[20],inactive
CN(C)C(=O)C(CCN1CCC(O)(c2ccc(Cl)cc2)CC1)(c1ccccc1)c1ccccc1,activity,[13],-5.52%
same,"activity change, negative = inhibition",[14],6.23%
same,activity,[15],-39.1%
same,activity,[16],-5.06%
same,Potency,[7],inactive
same,outcome,[3],inactive
same,Potency,[4],inactive
same,Potency,[5],inactive
COc1ccc(C2CNC(=O)C2)cc1OC1CCCC1 (stereo not given),Potency,[6],inactive
same,outcome,[3],inactive
same,Potency,[4],inactive
CN1CCN(CCCN2c3ccccc3Sc3ccc(Cl)cc32)CC1,Potency,[2],35 µM (active)
same,outcome,[3],inactive
same,Potency,[4],inactive
OCCN(CCO)c1nc(N2CCCCC2)c2nc(N(CCO)CCO)nc(N3CCCCC3)c2n1,Potency,[1],79.3 µM (active) and 70.6 µM (active) and 112 µM (active)
same,Potency,[2],inactive
same,outcome,[17],inactive
same,Potency,[6],inactive
same,Potency,[7],0.816 µM (active)
same,Potency,[4],inactive
same,Potency,[5],inactive
Cc1cn([C@H]2C=C[C@@H](CO)O2)c(=O)[nH]c1=O,Potency,[6],inactive
same,outcome,[3],inactive
same,Potency,[4],inactive
same,Potency,[5],inactive
CC(C)(C)C(=O)Oc1ccc(S(=O)(=O)Nc2ccccc2C(=O)NCC(=O)O)cc1,Potency,[6],inactive
same,outcome,[3],inactive
same,Potency,[4],inactive
same,Potency,[5],inactive
COc1cc2nc(N3CCN(C(=O)C4COc5ccccc5O4)CC3)nc(N)c2cc1OC (stereo not given),Potency,[6],inactive
same,Potency,[7],23 µM (active)
same,outcome,[3],inactive
same,Potency,[4],18 µM (active) and inactive
same,Potency,[5],inactive
O=c1c(O)c(-c2ccc(O)c(O)c2)oc2cc(O)cc(O)c12,Potency,[1],inactive
same,Potency,[2],75.7 µM (active)
same,outcome,[17],inactive
same,Potency,[18],inactive
same,outcome,[9],inactive
same,outcome,[10],inactive
same,outcome,[11],inactive
same,outcome,[12],inactive
same,outcome,[3],inactive
same,Potency,[4],inactive
Cn1ccc2cc3c(cc21)CCN3C(=O)Nc1cccnc1,activity,[13],-1.14%
same,"activity change, negative = inhibition",[14],-1.78%
same,activity,[15],-11.7%
same,activity,[16],1.53%
same,outcome,[3],inactive
same,Potency,[4],inactive
same,Potency,[5],inactive
